Pf Dd2 growth – inhibitors of Plasmodium falciparum Dd2 growth; Potency, µM (series often up to 28.9 µM), for the others: top-dose activity, negative = inhibition, most hits filed as inhibitors; P. falciparum Dd2 growth, SYBR Green, 72 h; AID 1347417; 4.3% of 120,000 active; active = well fitted inhibition curve with a large enough effect;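 also: plate controls were DMSO vehicle for no effect and reference drug for full effect; nearly all actives have a fitted effect of over 65% in size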
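Infected erythrocytes (Dd2, 0.3% parasitemia, 2.5% hematocrit final) are added to compound in RPMI-1640/Albumax II medium, grown 72 h at 37C in low oxygen, then lysed with saponin/Triton-X containing SYBR Green and read by fluorescence.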
Numbers without * were called inactive; i = inactive; [ ] = another dose, or the depositor's remark. Many of the other results were omitted from the sample, so hits are more common in it than they were. Potency is read from the fitted curve at half-maximal effect.

SMILES	Pf Dd2 growth
CCN1C(=O)C2CC3(CCN(C(=O)c4ccc(OC)cc4)CC3)CN2C1=O (stereo not given)	-26%
O=C(Nc1ccc2c(c1)OCCO2)N1CCCC(Cc2noc(-c3ccncc3)n2)C1 (stereo not given)	i
CN(CC1CCOCC1)C(=O)Cc1c(F)cccc1Cl	13%
COc1ccc2c(c1)C(C[C@H]1CN(C(=O)C3CC3)CC[C@H]1CC(=O)O)=NCC2	14%[44.1 µM]
Cc1ccc(C(=O)NC[C@H]2O[C@@H](CC(=O)N3CCN(c4ccccc4)CC3)[C@H](O)[C@@H]2O)cc1	28%
O=C(CCC1CCN(c2cc(NC3CC3)ncn2)CC1)N1CCN(c2ccccc2F)CC1	-10%
C=CCNC(=O)c1cccnc1N1CC2CC(C1)[C@H]1CCCC(=O)N1C2 (stereo not given in full)	-3%
Cn1cc(C(=O)N2CCCC(Cc3noc(-c4cccnc4)n3)C2)cn1 (stereo not given)	-8%
C[C@@H](NC(=O)C1CCCC1)c1onc(-c2ccc(F)cc2)c1C(=O)O	1%[44.1 µM]
COC1C(=O)N(CC2CC2)C12CCN(C(=O)Cc1c[nH]c3ccccc13)CC2 (stereo not given)	-24%
NC(=O)c1ccnc(-c2cc(NCc3ccccn3)nc3[nH]ccc23)c1	-25%
CN1CC(=O)N(C2CCCNC2)Cc2c(NCCOc3ccccc3)ncnc21 (stereo not given)	-6%
O=C(CN1CC2CC(C1)[C@H]1CCCC(=O)N1C2)NCCc1ccccc1 (stereo not given in full)	-4%
COc1ccccc1N1CCN(C(=O)Cn2c(=O)n3nc(-c4cccc(F)c4)nc3c3ccccc32)CC1	30%
COc1ccc([S+](=O)([O-])N2CCC3(CC2)OCCN(c2ccc(F)cc2)C3=O)cc1	-7%[44.1 µM]
Cc1ccc(-c2cn3c(n2)N(C(=O)Cn2ccnc2C)CCC3)cc1	10µM*
CN1C(=O)c2cccn2CC1CNC(=O)c1ccnn1C (stereo not given)	i
COc1cc2c(cc1CCc1ccccc1)N([S+](=O)([O-])c1ccc3c(c1)CCO3)CC21CCN(C(C)=O)CC1	10µM*
O=C(Nc1nccs1)c1ccc2c(c1)OCCN(c1cccc(OC(F)(F)F)c1)C2	-8%[44.1 µM]
COc1ccc(C2C=C(c3ccccc3)Nc3nc(NC(C)=O)nn32)cc1 (stereo not given)	-30%
O=C(C[C@@H]1CCNC[C@@H]1Cc1cc(CSc2ccccc2)on1)NC1CCCCC1	i
CN1Cc2c(cc(N3CCOCC3)nc2-c2ccccc2OC(F)(F)F)C1=O	i
c1ccc(-c2ccc(CN3CCCC3)cc2)c(CN2CCOCC2)c1	8.9µM*
Cc1cc(C)c(CNC(=O)c2nc(-c3ccccc3C)cc3c2ccn3C(C)C)c(=O)[nH]1	-22%[44.1 µM]
CCN(CC)CCNC(=O)Cn1ncc2c3ccccc3n(Cc3ccc(Cl)cc3)c2c1=O	5µM*
SMILES	Pf Dd2 growth
CCS(=O)(=O)N1C[C@@H](C(=O)N2CCCCCC2)[C@H](c2ccncc2)C1	18%
CCC(CC)c1cc([C@H]2CN3CC[C@H]2C[C@@H]3COC(=O)Nc2ccc(C(C)(C)C)cc2)nc(-c2ccncc2)n1	1.3µM*
CN(C)C(=O)c1ccc(-c2ncc3c(n2)OCCN(Cc2ccccc2)C3=O)cc1	2.2µM*
CC(C)[S+](=O)([O-])N1CCN(c2ccc(C=O)cc2)C(=O)C1	7%
CC(Oc1ccccc1)C(=O)N1CCN(C(=O)c2nnn3c2COC(c2ccccc2)C3)CC1 (stereo not given)	-7%
Cc1ccc(Cn2c(C3CCN(C(=O)c4ccc5c(c4)OCO5)CC3)n[nH]c2=O)cc1	-28%
O=C1NC2(CCCN(Cc3cccnc3)C2)COc2ccccc21 (stereo not given)	i
C#C[C@H]1CN2CC[C@H]1C[C@@H]2CNCc1cccc(C#N)c1	14µM*
CCCC1c2nccn2CCCN1C(=O)Cc1c(C)noc1C (stereo not given)	19%
O=C(c1ccc[nH]c1=O)N1CCC2(CC1)NC(=O)N(Cc1ccc(Cl)cc1)C2=O	13%
COc1ccc(C(=O)N2CC[C@@H]3CN(c4cnccn4)[C@@H]3C2)c(OC)n1	-8%
Cc1cnc(CCNC(=O)C2CCCC2)n1C1CC1	i
CC(NC(=O)c1ccc2nc(CCc3ccccc3)oc2c1)c1ccccc1 (stereo not given)	-22%
O=C(COc1ccc(F)cc1)N1CCC(Oc2ccc(-c3noc(C4CC4)n3)cc2)C1 (stereo not given)	-1%[5.79 µM]
CN(C)C[C@H]1C[C@H](CO)CN(C(=O)c2cccc(CCC(C)(C)O)c2)C1	-4%
O=C(Cc1ccccc1)N1[C@H]2CC[C@@H]1c1cnc(-c3ccccc3)nc1C2	i
CN(C)CCC(=O)N1Cc2ccccc2CC2(CCCCN2CC2CCOCC2)C1 (stereo not given)	-30%
O=C(O)Cc1cc(C2CCN(Cc3cn(-c4ccccc4)nn3)CC2)n[nH]1	2%
CSc1cccc(NC(=O)NC[C@H]2C[C@@H]3CCN2C[C@@H]3CN2CCN(c3ncccn3)CC2)c1	i
Cc1ccc(CNC(=O)c2cc3sccc3n2Cc2ccc(Cl)cc2)cc1	i
O=C1Nc2ccccc2CN(Cc2ccc(C(F)(F)F)cc2)C12CCNCC2	6.3µM*
Cc1ccc(Nc2sc(C(=O)c3ccccc3)c(N)c2C(=O)NC(C)C)cc1	-3%
COc1ccccc1N1CCN(C(=O)Cn2ccn3nc(-c4ccc(F)cc4)c(CO)c3c2=O)CC1	8.9µM*
Cc1cn2nc(C(=O)Nc3ccccc3C)cc2c(N(C)Cc2ccccc2)n1	-13%
O=C(NCC1CC1)c1cn(C2CN(C(=O)Nc3ccccc3F)C2)nn1	22%
SMILES	Pf Dd2 growth
COCCC1(NC(=O)C2CCC2)CCN(CC2CC2)CC1	-20%
Cc1nc(-c2ccco2)cc([C@H]2CN3CC[C@H]2C[C@@H]3CNS(=O)(=O)c2cccs2)n1	7.1µM*
CCc1ccc(Cn2nnc(C(=O)Nc3ccc(C)cc3)c2N)cc1	-23%
Cc1cc(C)nc(NC(=NCCc2c[nH]c3ccc(Cl)cc23)NC(=O)c2ccccc2C)n1	-4%
COc1ccc(-c2cc(-c3cnc4[nH]ccc4c3)cn3cncc23)cc1	6.3µM*
COc1ccc(NC(=O)[C@@H]2C[C@H](c3ccc(F)cc3)N([S+](=O)([O-])C3CC3)C2)cc1OC	i
O=C(c1ccoc1)N1CCC2(CC1)CN(C1CCC1)CC2CO (stereo not given)	8%
COc1ccc(-c2c(C)c3ccc(O)c(CN4CCN(CCO)CC4)c3oc2=O)cc1OC	3%
OC[C@@H]1O[C@H](CNC2CCOCC2)[C@H](N2CCN(c3ccc(F)cc3)CC2)[C@@H]1O	-10%
COc1ccc(CCNC(=O)c2ccc3c(c2)N=C(C)c2cc(C)ccc2S3)cc1OC	11µM*
COc1cccc([S+](=O)([O-])N2CCNc3cnc(Nc4ccc(N5CCOCC5)cc4)nc3C2)c1	-17%
CC(C)c1cc(C(=O)N2CCCC(c3ccccc3)(c3ccccc3)C2)n(C)n1	3.2µM*
COc1ccc(-c2nc3c(c(=O)[nH]2)CCN(C(=O)COc2ccc(F)c(F)c2)C3)cc1	1%
CCCCCN1C(C(=O)c2ccccc2)=C(NC(C)=O)c2ccccc2S1(=O)=O	24%
Fc1ccc(-c2ccc3ncc(Nc4ccc5c(c4)OCO5)n3n2)cc1	i
CCCN(CC1CCOC1)C(=O)Nc1c(F)cccc1F (stereo not given)	4%
CC[C@H]1CN(C(=O)Nc2cccc(OC)c2)CC[C@H]1CC(=O)NCc1cccnc1	1%[44.1 µM]
CC1CCC(NC(=O)C2CCN(C(=O)c3ncn4c3COC(c3ccc(Cl)cc3)C4)CC2)CC1 (stereo not given)	0%

High-throughput results: PubChem, National Center for Advancing Translational Sciences (NCATS)
